Potency data for one compound are collected here from PubChem BioAssay AID504366 (National Center for Advancing Translational Sciences (NCATS), 2011).

Calls of active or inactive are those of the source. Calls come from the whole dose curve.

The nature of this assay: Immunofluorescence assay for KAP-1 phosphorylation on Ser824 for Identifying a Potential Treatment of Ataxia-Telangiectasia: SAR for Probe. The settings on record: F2112 A-T fibroblasts, pKAP-1 S824 immunofluorescence. The source says: NIH Chemical Genomics Center [NCGC] NIH Molecular Libraries Probe Centers Network [MLPCN] MLPCN Grant: MH089030-01 Assay Submitter (PI): Wei Zheng and Yosef Shiloh Ataxia-telangiectasia (A-T) is a devastating and progressive disease for which, there is no cure. Although A-T is a multisystem disease, it is stereotyped characterized by its neurological symptoms such as truncal ataxia, due to cerebellar cortical degeneration of the Purkinje and granule cells. Other symptoms of A-T are telangiectasias (dilated blood vessels), primary immunodeficiency, marked sensitivity to ionizing radiation (IR), chromosomal instability and predisposition to cancer. The underlying genetic cause of A-T is null mutations in the ATM (A-T mutated) gene. ATM is a nuclear serine/threonine kinase that functions as a master regulator of the cellular responses to double strand breaks (DSBs) in the DNA. Upon activation by DSBs, ATM phosphorylates a plethora of downstream targets, including KAP-1 on […]. KAP-1 phosphorylation occurs shortly in response to DSBs and mediates global chromatin relaxation, which facilitates DSB repair. To screen for small molecules that will compensate for the loss of ATM in cells derived from A-T patients, we monitored KAP-1 phosphorylation as a readout for ATM-like activity using an AlphaLISA assay.
qHTS Assay Protocol: 1. […] Plates are the read on InCell.
Take `CC(=O)c1c(O)c(C)c(O)c(Cc2c(O)c3c(c(C(=O)/C=C/c4ccccc4)c2O)OC(C)(C)C=C3)c1O`: the Potency was 10 µM (active).
